The supplement of paper PMC11417369
The full ranking holds about 25,000 sequences; the median of “ln(normalized median fluorescence intensity)” is about 7.1, and the highest 2% start at about 10. Only a selection was taken, and the highest values are over-represented in it overall.

system: PfSIP2 AP2 domain 1 (GST-tagged); assay: gcPBM binding intensity (ln(normalized median fluorescence intensity)); higher = stronger DNA binding
In short: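 The highest Masliner-normalised natural-log median intensity across replicate spots of either probe orientation is reported as binding intensity. GST-tagged P. falciparum DNA-binding domains expressed in E. coli were applied for 1 h to an Agilent 4 × 180k array of primer-extended double-stranded 36-bp intergenic genomic probes plus negative controls, and bound protein was detected with Alexa488 anti-GST antibody and scanned at 488 nm.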

Compared with “TAAGAGTAGTTATATACACACATGTATATTATAGTT [CACACA_site6815]”, “ATAATATATACTATATGTACATATCTTTTCCTCTTT [XGTACX_site5553]” is higher in “gcPBM binding intensity (ln)” value: 6.84 for the first, 7.1 for the second.

Compared with “TATAAAAATAAGCACACACACAAATATAGATTTATT [CACACA_site6558]”, “AAAAAAAAAAAAAACACACAGAACAATATATAAATA [CACACA_site982]” is higher in “gcPBM binding intensity (ln)” value: 6.98 for the first, 7.11 for the second.

First: TAATAATTAATTAATATAATATTTTTTCATAATTAT [XGTACX_negctrl_site602]
Second: TCCTTATTTATATAATGTACTTTTTTTTTTCATTTT [XGTACX_site4275]
The “gcPBM binding intensity (ln)” value of the first is lower: 6.82 for the first, 6.92 for the second.

Going from “ATTATATAATAATGCATGCACCTTATTTTCATTTCA [GTGCAC_site9922]” to “TATTATTTTTCATATGCATGCAAAAATAAAAAAATA [TGCATGCA_site350]”, the “gcPBM binding intensity (ln)” value falls from 10.7 to 7.05.

First: ATATTATATAATAATGCATGCACCTTATTTTCATTT [TGCATGCA_site405]
Second: CCTTTCACATATAATACATGCATTATTATATATGAA [TGCATGCA_site287]
The “gcPBM binding intensity (ln)” value of the first is higher: 11.3 for the first, 7.51 for the second.

Compared with “TTTATATTTATGATGGGTACACAAAATTTTACCCAT [XGTACX_site1504]”, “TGAATAATCAATAGTACACACATATAAATATATATA [CACACA_site2813]” is higher in “gcPBM binding intensity (ln)” value: 6.96 for the first, 7.28 for the second.

First: AGGTGTCATAGATGCACACAAAAGTAACACGCACCT [CACACA_site4418]
Second: AAAAAAAAAATATTTGAACACACGAGGATATATAAA [CACACA_site139]
The “gcPBM binding intensity (ln)” value of the first is higher: 9.65 for the first, 6.89 for the second.

Compared with “TAAAAGATAAAATATGCATGTGTAATTTTTTTTTTT [TGCATGCA_site955]”, “AACCATTTTAAATATGCACACAGATGCACTAACACA [CACACA_site8565]” is higher in “gcPBM binding intensity (ln)” value: 6.79 for the first, 11 for the second.

Going from “TTTTTTTAAATATACACACACATTTATACAGATATA [CACACA_site5811]” to “TAAATATGCTCACAGATGCACTAACACATTTTTATA [GTGCAC_site9997]”, the “gcPBM binding intensity (ln)” value rises from 7.12 to 8.14.

Compared with “GCACTAAAAAAATAAACACACAGATTTATATAATAT [CACACA_site1381]”, “CCATTTTAAATATGCACACAGATGCACTAACCCATT [CACACA_site1883]” is higher in “gcPBM binding intensity (ln)” value: 6.83 for the first, 10.7 for the second.

Compared with “TAAATTATATTATGCACACTTAAAAATATATTTAAC [CACACA_site3512]”, “CCATTTTAAATATGCACACAGATGCACTAACACATT [CACACA_site5099]” is higher in “gcPBM binding intensity (ln)” value: 9.01 for the first, 10.5 for the second.

Compared with “GTATAATATTTTAATGCACACACACTAATAAAAAAA [CACACA_site8939]”, “TGGCACTAAAAAAATAAACACACAGATTTATATAAT [CACACA_site8386]” is lower in “gcPBM binding intensity (ln)” value: 7.65 for the first, 6.8 for the second.

Going from “TATTAACTCAATAGCGCACACTTTTAATATTTTATA [CACACA_site4973]” to “TAAATAGGAAAACCTATACACACTTTAAAAAAAATA [CACACA_site1621]”, the “gcPBM binding intensity (ln)” value falls from 7.33 to 6.75.

Compared with “ATTATATCATCTAAAACATGCACACATATGTACTCT [TGCATGCA_site949]”, “TTATTTATGAGGGTGACACACAAAAGAGTGTTAAGA [CACACA_site277]” is lower in “gcPBM binding intensity (ln)” value: 7.12 for the first, 6.75 for the second.

Going from “ATACGAAAAAATAGACGTACTATGAAATAATAATTT [XGTACX_site8387]” to “GTCCTCATCCACTATGCACACAAAAAAGAAATACAC [CACACA_site9131]”, the “gcPBM binding intensity (ln)” value rises from 6.87 to 8.48.

Compared with “GGAAAAAATATATGCACACCCCCCAAAAAAAAAAAA [CACACA_site2222]”, “AAAAAAAAAAAACACACACACACACCCAAATATATA [CACACA_site150]” is lower in “gcPBM binding intensity (ln)” value: 9.73 for the first, 7.14 for the second.

Compared with “TGGGAAAAAATATATGCACACCCCCCAAAAAAAAAA [CACACA_site8696]”, “ATAGTTTTATATAAATGTACAAATGATTTCAAATAG [XGTACX_site8236]” is lower in “gcPBM binding intensity (ln)” value: 10.8 for the first, 7.08 for the second.

First: ATAATTAAAAATAATATATATATAATATGATATTAT [GTGCAC_negctrl_site194]
Second: ATATATATATATTTCGTGCACTGATAATATTATTTT
The “gcPBM binding intensity (ln)” value of the first is lower: 6.94 for the first, 10.2 for the second.

First: ATGATATATTTAATAGTGCACTAATTAAAATTATTA [GTGCAC_site9418]
Second: AAAAAAAAAAAATACGTGCACTATGATATATTATAT
The “gcPBM binding intensity (ln)” value of the first is higher: 11 for the first, 10.3 for the second.

Compared with “ATAATTATATGATGAGTGCACAATAAAAATATCGTT [GTGCAC_site9920]”, “ATTATTAAAATGATATGTACGCACATAATATACATA [XGTACX_site3236]” is lower in “gcPBM binding intensity (ln)” value: 10.7 for the first, 7.06 for the second.

Going from “TTATATTATTCGTGTGTGCACGATATTTCATAATTG [GTGCAC_site9767]” to GTTATATTTAAAATAGTGCAATAAAAATAATAATAT, the “gcPBM binding intensity (ln)” value falls from 8.96 to 8.42.

First: ATATTTTATATAATAGTGCAAATAATATTAAATAAT
Second: TTATAATATTAATGTGCACACAATTAAAATATTATA [CACACA_site2046]
The “gcPBM binding intensity (ln)” value of the first is lower: 8.4 for the first, 9.4 for the second.

Going from “TAAATATATATATATAGTACAATATAATTATGATAT [XGTACX_site258]” to “ATATATATATTTATAGTGCATTTATATTAAAATATC [GTGCAC_site9818]”, the “gcPBM binding intensity (ln)” value rises from 7.24 to 8.92.

In the case of “TATATATATACTTAATGTACATATATATATATATAT [XGTACX_site3102]”, the “gcPBM binding intensity (ln)” value is reported as 9.75.
